Screens as filed in PubChem.
Shown are actives, neighbours in structure and some others; about 0.85% of the full set was active somewhere.
Mm-Cpn inhibitor: Inhibitors of TCP-1 ring complex (TRiC) of Methanococcus maripaludis (MmCpn): qHTS; 330,000 tested, 0.031% active; Potency, µM (titrated, usually from 76.9 µM), inactives show top-dose activity, negative = inhibition, usual class: inhibitors; purified Mm-Cpn ATPase, ADP Transcreener TR-FRET; further: potency means the concentration at half of the fitted maximal effect; on the % scale 0 is the no-effect control and ±100 the full control effect; nearly all actives have a fitted effect of over 80% in size
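Quantitative HTS used 25 nM Mm-CPN and 10 uM ATP in magnesium/KCl Tris buffer, pH 7.4, with 1 mM DTT. Hydrolysis ran 30 min at 37°C; ADP was read by HTRF.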
IDH1 R132H inh: qHTS for Inhibitors of mutant isocitrate dehydrogenase 1 (IDH1): qHTS. Isocitrate dehydrogenase [NADP] cytoplasmic (Homo sapiens), O75874. IDH1-R132H enzyme, NADPH consumption, diaphorase/resazurin fluorescence. Potency, µM (top dose mostly 76.6 µM), without a hit: at the top dose activity change, negative = inhibition, actives largely listed as inhibitors. 390,000 tested, 0.093% active. AID 602179, 2012; further: potency means the concentration at half of the fitted maximal effect; on the % scale 0 is the no-effect control and ±100 the full control effect; nearly all actives have a fitted effect of over 65% in size
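IDH1-R132H (0.5 ug/mL) preincubated 30 min with compound, then NADPH (0.016 mM) and alpha-KG (2 mM) added; 80 min at RT, pH 7.5. Remaining NADPH coupled via diaphorase/resazurin to fluorescence (540/590 nm); concentration-response curves normalized to no-enzyme control.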
Akt phos inh: HTS Assay for Inhibitors of Akt Phophorylation: Primary Screen. Neuro2A IGF-stimulated pAkt S473 HTRF, 20 min; stronger effect = lower value. activity change, % for hits at 50 µM. 360,000 tested, 0.32% active; in the data active means activity change below about -80%; inconclusive means mostly about -51% to -80%; further: on the % scale 0 is the no-effect control and ±100 the full control effect
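Neuro2A cells in DMEM with 0.5% FBS, overnight at 37 deg C, given compound at single 50 µM final, then IGF (6 nM final) for 20 min at 37 deg C. Lysed; phospho-Akt Ser473 by HTRF after 24 h, 665/615 ratio.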
GLS inh: qHTS for Inhibitors of Glutaminase (GLS); Glutaminase kidney isoform, mitochondrial (Homo sapiens), O94925; GLS enzymatic activity, qHTS titration; Potency, µM (doses to about 45.5 µM), without a hit: at the highest dose activity change, negative = inhibition, actives largely listed as inhibitors; 410,000 tested, 0.21% active; AID 624170, 2012; further: potency means the concentration at half of the fitted maximal effect; on the % scale 0 is the no-effect control and ±100 the full control effect
Target sequence (O94925 whole entry, looked up, canonical isoform): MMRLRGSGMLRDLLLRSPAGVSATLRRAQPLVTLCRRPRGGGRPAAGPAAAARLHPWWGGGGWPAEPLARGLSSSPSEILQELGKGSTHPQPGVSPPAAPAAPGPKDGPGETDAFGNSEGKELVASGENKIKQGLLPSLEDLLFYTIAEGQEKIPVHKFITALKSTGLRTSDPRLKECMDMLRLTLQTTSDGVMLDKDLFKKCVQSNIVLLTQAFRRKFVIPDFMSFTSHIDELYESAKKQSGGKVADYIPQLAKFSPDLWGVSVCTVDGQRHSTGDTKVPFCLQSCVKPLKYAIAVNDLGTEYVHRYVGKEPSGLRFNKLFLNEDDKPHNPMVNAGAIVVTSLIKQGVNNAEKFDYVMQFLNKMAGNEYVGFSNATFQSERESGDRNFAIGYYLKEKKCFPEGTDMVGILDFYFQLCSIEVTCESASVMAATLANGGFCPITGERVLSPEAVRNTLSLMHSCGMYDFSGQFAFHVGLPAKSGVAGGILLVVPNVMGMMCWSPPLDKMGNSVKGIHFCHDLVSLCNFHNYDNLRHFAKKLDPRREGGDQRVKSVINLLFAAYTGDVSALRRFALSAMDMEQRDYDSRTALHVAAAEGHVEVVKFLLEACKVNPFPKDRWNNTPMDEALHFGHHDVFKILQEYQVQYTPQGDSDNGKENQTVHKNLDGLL
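Read-out is an Amplex red fluorescence increase coupled through glutamate oxidase and HRP, measured before and after 30 min room-temperature incubation. hKGA is in 45 mM KH2PO4 (pH 8.2) with 0.02% Tween-20; glutamine added as 1mM solution.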
GRP78 ERSR act: qHTS for Inducers of the Endoplasmic Reticulum Stress Response (ERSR) in Human Glioma: qHTS. U87-MG GRP78 promoter luciferase reporter, 16 h. Potency, µM, without a hit: top-dose activation, hits mostly activators. 420,000 tested, 0.02% active. AID 602332, 2012; further: potency means the concentration at half of the fitted maximal effect; series mostly up to about 76 µM; % of control where 0% means no effect; nearly all actives have a fitted effect of over 35% in size
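ERSR induction read as luciferase luminescence (Bright-Glo, 10 min at room temperature) in stably transfected human U87-MG glioma cells exposed to compounds for 16 h, using GRP78 as sensor.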
CCT chaperon mod: High-Throughput Screening for Modulators of Cytosolic Chaperonin Activity. purified chaperonin ATPase assay, HTRF ADP detection, 30 min. 360,000 tested, 0.3% active. activity change, % (concentration not given with the values), hits read low. AID 651819, 2012; in the data active means activity change below about -30%; further: on the % scale 0 is the no-effect control and ±100 the full control effect
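First, chaperonin was dispensed at 40 nM or 20 nM final depending on batch activity. Next, compounds were pinned at 76 uM and ATP added at 10 uM. After 30 min at 37 °C, ADP detection reagents ran 30 min at ambient temperature.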
* hit, by the source's call; i = inactive; ? = inconclusive; / = no result shown; [ ] = another dose, or the depositor's remark. Unless noted, the call rests on the fitted dose curve; in most records, active means well fitted curve in the direction sought with a large enough effect; inconclusive means small, poorly fitted or top-dose-only effect, or another doubt; inactive means no such curve, though single readings can be large; an effect the other way counts as inactive or inconclusive.

SMILES	Mm-Cpn inhibitor	IDH1 R132H inh	Akt phos inh	GLS inh	GRP78 ERSR act	CCT chaperon mod
C=C1[C@@H](OC(C)=O)[C@]23C[C@@H]1[C@@H](OC(C)=O)CC2[C@]12C4C[C@H]3[C@H]1N(CC)C[C@]4(C)CC[C@@H]2O (some centres not stated)	/	-12%	i	7%	1%	-68*
Cc1cc(/C=C2\C(=O)NC(=O)N(c3ccc(F)cc3)C2=O)c(C)n1-c1cccc(C(=O)O)c1	-1%	11%	i	?	-4%	-2
C=CCNC(=O)c1c(N)n(Cc2ccco2)c2nc3ccccc3nc12	-3%	-2%	-99%*	2%	-5%	1
CCCN1C2CCCC1CC(NC(C)=O)C2 (configuration not stated)	1%	3%	i	-8%	-5%	-33*
CCN(CC)C(=O)c1ccc2c(c1)C1C=CCC1C(C(=O)O)N2 (configuration not stated)	-2%	10%	i	7.1µM*	-3%	-6
Cc1cccc(-n2c(O)c(/C=C3/C(c4ccccc4)=Nc4ccccc43)c(=O)[nH]c2=O)c1	-1%	4%	i	-3%	20%	-44*
O=NN(CCCl)C(=O)NC1CCCCC1	/	/	/	4%	?	/
C[C@]12CC[C@@H]3c4ccc(OC(=O)N(CCCl)CCCl)cc4CC[C@H]3[C@@H]1CC[C@@H]2OP(=O)(O)O	/	/	/	3%	-1%	/
CCOP(=O)(OCC)C(CC)N1CCOCC1 (configuration not stated)	-1%	2%	-118%*	-7%	-6%	3
CCOP(=S)(OCC)N1CCOCCOCCN(P(=S)(OCC)OCC)CCOCCOCC1	0%	9%	i	-6%	-4%	0
CCOP(=O)(C#Cc1ccccc1)C(O)c1ccc(Br)cc1 (configuration not stated)	0%	5%	i	6%	4%	-1
Cc1ccccc1-n1c(O)c(/C=C2/C(c3ccccc3)=Nc3ccccc32)c(=O)[nH]c1=O	?	2%	i	22%	14%	-2
O=C(c1ccco1)c1cn(Cc2ccccc2)c2ccccc12	?	4%	-87%*	0%	-3%	-1
C[C@]12CC[C@H]3[C@@H](CC=C4C[C@@H](O)CC[C@@]43C)[C@@H]1CC[C@@H]2O	/	/	/	7%	0%	/
O=C(O)c1cccc2c1NC(c1cccc([N+](=O)[O-])c1)C1CC(Sc3ccccc3[N+](=O)[O-])C(Cl)C21 (configuration not stated)	2%	29µM*	i	5%	-2%	-46*
CCOC(=O)C1CCN(/C=C2/C(=O)NC(=S)N(c3cccc(OC)c3)C2=O)CC1	0%	-4%	i	-8%	-1%	-42*
CCOC(=O)N(c1ccccc1)P1(=S)OCCO1	1%	12%	-110%*	-5%	-2%	0
COP(=O)(C#Cc1ccccc1)C(O)c1ccc(Br)cc1 (configuration not stated)	-1%	5%	i	-5%	1%	-105*
O=C1C(Cl)=C(Cl)C(=O)C(Cl)=C1Cl	/	/	/	/	-11%	/
C[C@]12CCC(=O)C=C1CC[C@H]1C2CC[C@@]2(C)[C@@H]1CC[C@]2(C)O (some centres not stated)	/	/	/	4%	-3%	/
O=C1C(I)=CC(=C(c2cc(I)c(O)c(I)c2)c2ccccc2C(=O)O)C=C1I	/	/	/	?	8%	/
C[C@]12CC[C@H](O)CC1=CCC1C2CC[C@@]2(C)C1CC[C@@H]2OCc1ccccc1 (some centres not stated)	-7%	0%	i	-9%	-2%	-32*
C=C/C=C/CC1=C(C)[C@@H](OC(=O)[C@@H]2[C@@H](/C=C(\C)C(=O)OC)C2(C)C)CC1=O (tested in a mixture with another compound)	/	/	/	-3%	-5%	/
CC(=O)N1CC(O)CC1C(=O)O (configuration not stated)	/	/	/	4%	-4%	/
CC(=O)NC1CC2CCCC(C1)N2 (configuration not stated)	1%	-3%	i	-18%	-2%	-1
SMILES	Mm-Cpn inhibitor	IDH1 R132H inh	Akt phos inh	GLS inh	GRP78 ERSR act	CCT chaperon mod
Cc1cc(OCC(=O)N2C[C@H]3C[C@@H](C2)c2cccc(=O)n2C3)c2c(C)c(C)c(=O)oc2c1	-5%	2%	i	-7%	-1%	-59*
Oc1cc[c]([Hg][Cl])cc1	/	/	/	?	-12%	/
CCC(=NCCN1CCOCC1)c1c(O)n(-c2ccccc2C)c(=O)[nH]c1=O	0%	1%	-122%*	4%	-5%	-1
CC/C(=N\Nc1ccccc1)c1c(O)n(-c2ccc(OC)cc2)c(=O)[nH]c1=O	-6%	-1%	i	10µM*	2%	1
C[C@]12CC[C@@H]3c4ccc(OC(=O)N(CCCl)CCCl)cc4CC[C@@H]3[C@H]1CC[C@@H]2OP(=O)(O)O	/	/	/	-15%	-4%	/
CCOC(=O)C1CCN(/C=C2\C(=O)NC(=S)N(CC)C2=O)CC1	-6%	12%	i	37%	-2%	-1
O=C1OC(c2cc(I)c(O)c(I)c2)(c2cc(I)c(O)c(I)c2)c2ccccc21	/	/	/	25µM*	6%	/
Oc1ccc(-c2cccnc2)cc1CNC1CN2CCC1CC2 (configuration not stated)	/	/	/	/	1%	/
N#CC(C#N)=Cc1ccc(N2CCCC2)cc1	-5%	-3%	i	2%	-3%	-46*
CN[C@H](C)Cc1ccccc1	/	/	/	-6%[99.4 µM]	-2%	/
C=C1[C@@H]2C[C@]3(C(CC2=O)[C@]24C5C[C@H]3[C@H]2N(CC)C[C@]5(C)CC[C@@H]4O)[C@@H]1O (some centres not stated)	/	/	/	/	-2%	/
CC(=O)[C@@]1(O)CC[C@@H]2[C@@H]3CCC4=CC(=O)CC[C@]4(C)[C@]3(F)[C@@H](O)C[C@@]21C	/	/	/	1%	-4%	/
Cc1c(C)c2ccc(OCC(=O)N3C[C@H]4C[C@@H](C3)c3cccc(=O)n3C4)c(C)c2oc1=O	1%	-12%	i	3%	3%	-2
